# Reference: the supplement of paper PMC8253809
# Tests used:
# Experiment in all cases: growth inhibition (% activity, log2 RLU normalised to DMSO / staurosporine); higher = more growth inhibition
# Conditions in all cases: 33 µM
# [1] = system: DIPGX29 (H3.3 K27M diffuse intrinsic pontine glioma line)
# Method in brief: (§1)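 For each approved drug, the growth-inhibition value is the replicate median of per-plate normalised CellTiter-Glo data. Luminescence was log2-transformed and expressed as % activity between solvent and positive control wells. Drugs were applied in triplicate at a single final concentration of about 33 μM for 7 days at 37 °C, 5% CO2 to pHGG cell lines and H9-derived neural stem cells.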
# [2] = system: DIPGX37 (H3.3 K27M diffuse intrinsic pontine glioma line)
# Method in brief: as §1
# [3] = system: DIPGX7 (H3.3 K27M diffuse intrinsic pontine glioma line)
# Method in brief: as §1
# [4] = system: DIPGX9 (diffuse intrinsic pontine glioma line)
# Method in brief: as §1
# [5] = system: HGGX39 (paediatric high-grade glioma line)
# Method in brief: as §1
# [6] = system: HGGX6 (H3.3 G34R paediatric high-grade glioma line)
# Method in brief: as §1
# [7] = system: HNSC
# Method in brief: as §1
# [8] = system: SUDIPGIV (diffuse intrinsic pontine glioma line)
# Method in brief: as §1
# [9] = system: SUDIPGVI (diffuse intrinsic pontine glioma line)
# Method in brief: as §1
# [10] = system: SUDIPGXIII (diffuse intrinsic pontine glioma line)
# Method in brief: as §1
SMILES,growth inhibition [1] [%],growth inhibition [2] [%],growth inhibition [3] [%],growth inhibition [4] [%],growth inhibition [5] [%],growth inhibition [6] [%],growth inhibition [7] [%],growth inhibition [8] [%],growth inhibition [9] [%],growth inhibition [10] [%]
Cc1cccc(Nc2ccccc2C(=O)O)c1C,-4,-1.52,3.05,-3.62,-3.34,-4.45,9.87,-8.08,-6.14,-0.652
CN(C)c1cc(NC(=O)CNC(C)(C)C)c(O)c2c1CC1CC3C(N(C)C)C(=O)C(C(N)=O)=C(O)C3(O)C(=O)C1=C2O (stereo not given),-2.13,-0.102,-0.656,-1.41,-1.33,-2.33,-2.93,-2.9,-1.89,0.694
O=c1c(-c2ccc(O)cc2)coc2cc(O)ccc12,-1.42,-0.456,-0.191,-0.874,1.36,-0.307,-2.12,-0.853,-1.44,0.974
Cc1ccc2c(Cl)cc(Cl)c(O)c2n1,8.88,2.78,3.99,8.04,4.68,3.09,46,5.39,5.64,3.89
C#CC1(O)CCC2C3CCc4cc(OC)ccc4C3CCC21C (stereo not given),0.518,-0.765,-0.178,1.8,0.428,1.53,-0.897,-1.25,2.06,-0.164
Cc1cc(C(C)(C)C)c(O)c(C)c1CC1=NCCN1,0.231,3.01,1.52,2.19,1.3,0.112,0.146,1.18,1.88,0.459
NC(=O)c1cccnc1,-0.689,-1.05,-0.0852,0.951,0.786,0.835,0.303,-0.404,-0.906,0.194
CCc1nc(N)nc(N)c1-c1ccc(Cl)cc1,16.1,2.67,1.94,4.42,7.42,2.78,6.9,12.6,7.22,4.01
O=S(=O)(O)Oc1ccc(C(c2ccc(OS(=O)(=O)O)cc2)c2ccccn2)cc1,-1.54,-1.27,-2.88,-1.22,-0.859,-1.53,-1.57,-2.15,-2.91,0.476
CN(C)CC/C=C1/c2ccccc2Sc2ccc(Cl)cc21,-0.186,0.387,0.793,0.131,0.989,2.17,-1.13,-1.17,-0.358,-1.03
CN(C)CCCN1c2ccccc2CCc2ccc(Cl)cc21,0.798,0.768,0.947,2.88,7.81,0.658,8.46,7.66,3.07,3.28
C[C@H](Cn1cnc2c(N)ncnc21)OCP(=O)(O)O,-1.46,-3.07,-1.11,-0.823,-1.24,-0.0212,-0.925,-2.6,-0.383,0.192
COC(=O)C1=C(C)NC(C)=C(C(=O)OCCN2CCN(C(c3ccccc3)c3ccccc3)CC2)C1c1cccc([N+](=O)[O-])c1 (stereo not given),5.69,6.99,4.72,4.03,8.12,5.46,73,3.75,6.07,22
Cn1c([N+](=O)[O-])cnc1COC(N)=O,0.121,3.86,2.76,0.536,2.55,-0.567,7.72,2.41,2.16,0.864
Nc1c2c(nc3ccccc13)CCCC2,-2.45,1.21,-2.4,-0.673,-0.0323,-0.396,-4.73,1.29,-2.15,-0.353
Clc1ccc(C(Cn2ccnc2)OCc2c(Cl)cccc2Cl)c(Cl)c1 (stereo not given),2.72,3.03,3.97,3.76,8.33,5.87,4.09,11.2,2.55,10.5
COc1ccc(CC(C)NCC(O)c2ccc(O)c(NC=O)c2)cc1 (stereo not given),-0.234,-0.809,0.814,0.302,3.66,0.0101,6.49,0.93,1.33,-1.79

SMILES,growth inhibition [1] [%],growth inhibition [2] [%],growth inhibition [3] [%],growth inhibition [4] [%],growth inhibition [5] [%],growth inhibition [6] [%],growth inhibition [7] [%],growth inhibition [8] [%],growth inhibition [9] [%],growth inhibition [10] [%]
Nc1nc(=O)n([C@@H]2CS[C@H](CO)O2)cc1F,0.68,3.05,1.33,1.75,1.6,0.276,0.206,-0.429,2.25,-2.25
CC1(C)O[C@@H]2C[C@H]3[C@@H]4CCC5=CC(=O)C=C[C@]5(C)[C@H]4[C@@H](O)C[C@]3(C)[C@]2(C(=O)CO)O1,0.656,2.84,-0.564,3,2.23,1.78,-4.33,0.0175,-0.194,2.31
C[N+]1(C)CCC(=C(c2ccccc2)c2ccccc2)CC1,1.61,4.65,2.7,2.75,2.04,-0.684,23.1,4.27,8.89,1.56
Cc1cc(-n2c(=O)[nH]c(=O)n(C)c2=O)ccc1Oc1ccc(SC(F)(F)F)cc1,1.92,4.99,3.64,1.95,4.82,2.18,5.28,2.64,4.98,-0.649
CC(=O)SCC(Cc1ccccc1)C(=O)NCC(=O)OCc1ccccc1 (stereo not given),1.1,2.25,1.03,1.31,1.49,1.32,-1.4,-1.43,-1.57,-0.948
CCCCOc1ccc(OCCCN2CCOCC2)cc1,5.55,2.14,14.7,1.12,8.05,7.63,5.68,1.4,1.31,1.81
Nc1ccc(C(=O)NCC(=O)O)cc1,-0.487,-0.247,-0.0371,0.0884,1.62,2.81,-1.34,1.42,1.49,0.0926
O=C(O)c1cn(-c2ccc(F)cc2)c2cc(N3CCNCC3)c(F)cc2c1=O,1.77,0.654,2.46,2.37,4.02,3.31,1.3,4.25,3.85,0.944
C=CCNC(N)=S,-0.199,0.393,-0.932,-0.168,1.56,1.43,-1.32,-1.24,-2.19,-0.232
CN(C)CCN(Cc1ccccc1)c1ccccn1,1.64,2.34,0.0331,3.36,5.32,0.326,-1.72,-0.134,1.29,2.37
CNCC[C@H](Oc1cccc2ccccc12)c1cccs1,3.5,4.35,4.07,2.42,5.92,4.8,16.9,2.42,4.44,-1.12
CCN(CC)CCCC(C)Nc1ccnc2cc(Cl)ccc12 (stereo not given),2.54,3.91,3.48,2.75,2.84,2.74,2.95,1.72,2.6,0.0881
Cc1ncc(CO)c(CO)c1O,0.532,1.29,0.82,0.826,-0.552,2.21,1.1,0.59,0.153,-0.917
CCN1CCN(c2cc3c(cc2F)c(=O)c(C(=O)O)cn3C2CC2)CC1,-0.107,1.21,0.805,1.48,4.31,-0.135,1.17,1.5,1.16,-0.234
CC(C)CC(N)=O,0.179,0.749,-0.469,-0.164,0.0712,1.61,-1.96,-1.02,-0.151,-12.8
Nc1ccn(C[C@@H](CO)OCP(=O)(O)O)c(=O)n1,1.21,2.43,1.32,1.05,-0.556,-0.434,3.12,2.09,1.15,1.19
